The target of this assay is Lethal factor (Bacillus anthracis) (UniProt P15917). Kind of assay: anthrax lethal factor cleavage blockers – biochemical, multiplex microsphere, cherry pick 1, confirmation (AID 602142). To be noted: multiplex microsphere protease cleavage assay, LF; at 10 µM; hits give high values.

The other results are listed elsewhere or left out. A number with no mark means an inactive call. No rule for the calls is given here.

Lethal factor (Bacillus anthracis), sequence (P15917 whole entry, looked up): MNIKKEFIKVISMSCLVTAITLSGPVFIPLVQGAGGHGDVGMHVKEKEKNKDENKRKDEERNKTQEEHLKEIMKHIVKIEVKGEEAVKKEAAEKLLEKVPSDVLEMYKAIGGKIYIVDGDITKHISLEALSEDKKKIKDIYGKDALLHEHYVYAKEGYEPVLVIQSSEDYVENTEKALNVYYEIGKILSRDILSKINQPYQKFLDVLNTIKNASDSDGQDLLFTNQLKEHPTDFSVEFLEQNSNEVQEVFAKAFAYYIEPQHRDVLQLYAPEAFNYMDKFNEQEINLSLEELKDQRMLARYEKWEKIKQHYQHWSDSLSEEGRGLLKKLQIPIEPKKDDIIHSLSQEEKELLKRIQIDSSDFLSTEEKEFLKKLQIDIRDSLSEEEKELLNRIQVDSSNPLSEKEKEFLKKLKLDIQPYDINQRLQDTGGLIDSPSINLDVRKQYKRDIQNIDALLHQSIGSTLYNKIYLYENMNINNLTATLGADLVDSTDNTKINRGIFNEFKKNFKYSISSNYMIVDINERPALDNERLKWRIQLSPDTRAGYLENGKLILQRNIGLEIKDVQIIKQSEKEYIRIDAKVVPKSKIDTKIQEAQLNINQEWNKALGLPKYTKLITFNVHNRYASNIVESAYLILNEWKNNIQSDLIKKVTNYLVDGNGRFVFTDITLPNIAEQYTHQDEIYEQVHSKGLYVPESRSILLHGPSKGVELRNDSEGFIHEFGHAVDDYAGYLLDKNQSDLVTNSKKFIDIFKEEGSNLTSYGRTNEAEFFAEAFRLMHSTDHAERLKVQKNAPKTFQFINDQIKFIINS

For the compound `Cc1ccc(-c2nc(-c3cccnc3)sc2CC(=O)Nc2ccc(C)c(Cl)c2)cc1`, the inhibition was 1.7%.
For `CC(C)Cc1nnc(NC(=O)CCC(=O)Nc2ccc3cn[nH]c3c2)s1` the value was -2.6%; for `Nc1ccccc1Sc1cc(Cl)nnc1Cl`, -3.5%; for `COc1ccc(Br)cc1CNCCc1cccc(Cl)c1`, 3.2%.
On to `CCOCCn1c(-c2ccccc2)nc2ccccc21`, for which the inhibition is -0.9%.
For `COCc1cc(=O)[nH]c(SC)n1` the value was -4.9%; for `COc1ccc(NS(=O)(=O)c2cc(C(=O)Nc3ccccc3C(=O)O)ccc2C)cc1`, -2.7%.
For `Clc1ccc(-c2ncc3ccccn23)c(Cl)c1` the value was 2.1%.
For `COc1cc(C(=O)NCc2ccc3c(c2)cc(C)n3C)cc(OC)c1OC` the value was -4%.
Consider `CC1CCN(C(=O)c2ccc(S(=O)(=O)Cc3cc(F)ccc3F)c([N+](=O)[O-])c2)CC1`, for which the inhibition was 1.6%.
For the compound `O=C(Nc1nnc(CCc2ccccc2)s1)C1CCCO1` (configuration not stated), the inhibition was 2.9%.
For `COc1ccc(N(CC(=O)NCCSCc2cccc(Cl)c2)S(C)(=O)=O)cc1` the value was -1.8%.
For `CCOc1nnc(C)c2c(C)n(-c3cccc(Cl)c3)nc12`, the inhibition is 3.5%.
`COc1ccccc1C1CCN(C(=S)Nc2ccc(Br)cc2)CC1`: the inhibition is 1.5%.
For `Cc1ccc2[nH]cc(CCNC(=O)C3CCCCC3)c2c1` the value was 3.7%; for `COc1ccccc1CNC(=O)C1Cc2ccccc2C(=O)O1` (configuration not stated), 1.5%.
For `Cc1c(NC(=O)c2cccnc2)c(=O)n(-c2ccccc2)n1C` the value was 4.2%; for `O=S(=O)(NC1CCCCC1N1CCC(O)CC1)c1ccc(Cl)cc1` (configuration not stated), -1.6%.
For `CN1CCN(c2ccc(NC(=O)c3ccccc3)cc2)CC1` the value was 4.8%.
As to `O=C(CN1CCCCCC1)Nc1c(Cl)cc(Cl)cc1Cl`, the inhibition is 2.3%.
For `CC1CCc2c(sc3nc4n(c(=O)c23)CCS4)C1` (configuration not stated), the inhibition is 3.6%.
For `CCOCC(=O)NCc1ccc2c(c1)cc(C)n2C` the value was -1%.

Values taken from PubChem BioAssay AID602142 (NMMLSC, 2011).
